Assay results published in the supplement of paper PMC11732987, “Enantioselective OTUD7B fragment discovery through chemoproteomics screening and high-throughput optimisation” (Communications Chemistry, 2025).
Values without a mark were called inactive.

Experiments:
Assay in all cases: log2 ratio of Biotin-Ahx-Ub-VS probe labelling (fragment/DMSO); higher = less target engagement (more negative = stronger competition), active = hit call of the paper (q ≤ 0.05, log2 ratio ≤ -1)
Details in all cases: compound concentration: 200 uM; treatment time: 3 h
UniProt O00507 = molecular target: UniProt O00507
Chain of UniProt O00507 (O00507 whole entry, the tested form may be a part): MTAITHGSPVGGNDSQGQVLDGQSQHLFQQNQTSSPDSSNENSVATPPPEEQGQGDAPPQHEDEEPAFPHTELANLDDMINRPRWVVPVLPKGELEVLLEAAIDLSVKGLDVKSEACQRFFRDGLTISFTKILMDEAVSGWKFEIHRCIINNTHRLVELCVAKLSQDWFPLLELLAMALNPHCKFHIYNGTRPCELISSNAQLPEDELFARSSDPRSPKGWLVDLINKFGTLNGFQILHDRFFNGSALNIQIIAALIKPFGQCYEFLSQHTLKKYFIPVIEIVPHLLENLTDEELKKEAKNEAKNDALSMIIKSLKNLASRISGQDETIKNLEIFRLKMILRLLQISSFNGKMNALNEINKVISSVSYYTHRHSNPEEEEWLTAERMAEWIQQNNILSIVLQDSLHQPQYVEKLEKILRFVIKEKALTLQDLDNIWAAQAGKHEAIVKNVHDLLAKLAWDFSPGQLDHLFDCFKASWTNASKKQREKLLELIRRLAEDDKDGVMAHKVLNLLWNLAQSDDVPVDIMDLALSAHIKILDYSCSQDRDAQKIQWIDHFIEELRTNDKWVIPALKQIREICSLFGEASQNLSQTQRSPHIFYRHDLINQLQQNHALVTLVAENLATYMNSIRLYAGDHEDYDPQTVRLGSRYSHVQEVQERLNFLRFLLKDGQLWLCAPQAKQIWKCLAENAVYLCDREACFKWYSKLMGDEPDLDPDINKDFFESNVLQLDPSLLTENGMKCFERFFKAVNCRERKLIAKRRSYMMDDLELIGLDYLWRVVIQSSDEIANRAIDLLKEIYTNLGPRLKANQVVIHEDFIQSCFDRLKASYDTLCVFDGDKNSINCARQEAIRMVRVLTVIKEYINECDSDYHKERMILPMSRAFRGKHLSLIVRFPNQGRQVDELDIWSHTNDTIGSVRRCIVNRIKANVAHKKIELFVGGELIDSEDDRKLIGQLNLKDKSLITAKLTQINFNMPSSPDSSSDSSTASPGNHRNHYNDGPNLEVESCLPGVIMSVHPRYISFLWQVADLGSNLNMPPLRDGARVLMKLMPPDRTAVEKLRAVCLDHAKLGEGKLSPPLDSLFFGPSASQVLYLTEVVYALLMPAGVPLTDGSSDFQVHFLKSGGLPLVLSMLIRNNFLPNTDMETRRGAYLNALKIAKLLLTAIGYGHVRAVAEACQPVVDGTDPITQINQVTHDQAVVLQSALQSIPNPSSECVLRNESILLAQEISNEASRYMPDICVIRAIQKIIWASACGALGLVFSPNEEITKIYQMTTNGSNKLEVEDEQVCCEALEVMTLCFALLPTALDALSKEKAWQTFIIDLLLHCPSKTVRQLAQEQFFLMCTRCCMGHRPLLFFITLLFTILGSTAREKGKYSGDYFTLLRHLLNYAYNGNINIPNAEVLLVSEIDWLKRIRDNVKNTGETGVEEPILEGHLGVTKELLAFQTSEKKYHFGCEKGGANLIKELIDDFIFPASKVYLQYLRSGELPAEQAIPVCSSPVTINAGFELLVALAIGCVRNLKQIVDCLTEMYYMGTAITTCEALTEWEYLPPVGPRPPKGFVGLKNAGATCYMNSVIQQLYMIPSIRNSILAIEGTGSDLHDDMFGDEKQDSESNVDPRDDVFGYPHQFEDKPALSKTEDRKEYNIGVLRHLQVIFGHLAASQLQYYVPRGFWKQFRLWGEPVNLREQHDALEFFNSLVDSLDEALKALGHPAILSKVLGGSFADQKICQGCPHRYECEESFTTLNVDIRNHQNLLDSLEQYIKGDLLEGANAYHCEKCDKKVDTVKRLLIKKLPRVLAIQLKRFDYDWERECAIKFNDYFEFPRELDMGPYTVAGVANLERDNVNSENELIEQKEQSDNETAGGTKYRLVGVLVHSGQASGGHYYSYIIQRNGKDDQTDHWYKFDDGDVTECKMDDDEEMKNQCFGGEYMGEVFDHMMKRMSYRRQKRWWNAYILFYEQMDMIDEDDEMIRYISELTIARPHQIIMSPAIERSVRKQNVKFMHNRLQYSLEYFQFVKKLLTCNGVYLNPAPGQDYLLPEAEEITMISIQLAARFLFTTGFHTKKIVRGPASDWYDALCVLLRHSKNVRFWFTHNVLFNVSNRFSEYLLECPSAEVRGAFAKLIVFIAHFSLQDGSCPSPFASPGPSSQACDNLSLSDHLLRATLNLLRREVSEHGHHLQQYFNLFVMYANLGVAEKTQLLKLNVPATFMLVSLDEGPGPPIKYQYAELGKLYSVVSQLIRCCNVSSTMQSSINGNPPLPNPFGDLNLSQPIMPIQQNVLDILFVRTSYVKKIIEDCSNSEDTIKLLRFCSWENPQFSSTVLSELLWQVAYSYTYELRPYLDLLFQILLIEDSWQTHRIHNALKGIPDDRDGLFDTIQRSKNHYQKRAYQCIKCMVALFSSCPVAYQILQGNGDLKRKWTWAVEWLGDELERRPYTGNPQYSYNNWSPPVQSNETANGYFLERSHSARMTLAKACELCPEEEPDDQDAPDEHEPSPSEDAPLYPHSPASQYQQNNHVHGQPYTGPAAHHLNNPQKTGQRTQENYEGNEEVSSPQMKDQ
Method in brief: (§1)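 Labelled DUBs were enriched with NeutrAvidin, digested with LysC and trypsin, and run by diaPASEF LC-MS/MS. The labelling used Biotin-Ahx-Ub-VS at 0.5 µM final for 1 h on HEK293T lysate (495 µg per sample) previously treated in triplicate with fragment at 200 µM or vehicle for 3 h. Values are average log2 fragment/vehicle ratios by unpaired t-test on global-median-normalised Spectronaut quantities of proteins with ≥2 unique peptides.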

UniProt P51784 = molecular target: UniProt P51784
Chain of UniProt P51784 (P51784 whole entry): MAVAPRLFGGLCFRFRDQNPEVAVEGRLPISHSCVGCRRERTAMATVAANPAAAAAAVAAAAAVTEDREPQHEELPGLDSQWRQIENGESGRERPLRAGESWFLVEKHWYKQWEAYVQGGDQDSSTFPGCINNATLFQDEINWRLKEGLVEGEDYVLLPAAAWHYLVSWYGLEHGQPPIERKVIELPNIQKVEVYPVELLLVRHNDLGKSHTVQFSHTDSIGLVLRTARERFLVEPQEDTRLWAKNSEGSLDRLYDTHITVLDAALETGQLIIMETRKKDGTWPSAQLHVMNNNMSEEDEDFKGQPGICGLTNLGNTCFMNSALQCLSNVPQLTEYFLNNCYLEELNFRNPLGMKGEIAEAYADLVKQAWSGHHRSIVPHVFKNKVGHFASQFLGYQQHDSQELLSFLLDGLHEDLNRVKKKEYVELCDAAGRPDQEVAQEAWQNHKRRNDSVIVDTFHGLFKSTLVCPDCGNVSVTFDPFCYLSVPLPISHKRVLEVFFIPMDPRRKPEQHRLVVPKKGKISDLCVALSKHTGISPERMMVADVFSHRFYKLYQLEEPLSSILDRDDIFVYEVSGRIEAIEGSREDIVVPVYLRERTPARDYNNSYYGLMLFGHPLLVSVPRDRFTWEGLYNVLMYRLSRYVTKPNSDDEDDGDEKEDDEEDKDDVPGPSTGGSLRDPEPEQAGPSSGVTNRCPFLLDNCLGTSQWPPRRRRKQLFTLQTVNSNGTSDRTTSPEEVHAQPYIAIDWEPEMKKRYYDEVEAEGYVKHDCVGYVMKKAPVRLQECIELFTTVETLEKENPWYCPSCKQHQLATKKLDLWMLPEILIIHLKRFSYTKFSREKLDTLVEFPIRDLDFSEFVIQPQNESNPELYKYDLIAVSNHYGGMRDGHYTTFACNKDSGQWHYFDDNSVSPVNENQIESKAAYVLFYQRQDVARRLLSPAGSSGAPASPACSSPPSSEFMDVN
Method in brief: as §1

UniProt Q5T2D3 = molecular target: T1, UniProt Q5T2D3
T1 sequence (whole entry): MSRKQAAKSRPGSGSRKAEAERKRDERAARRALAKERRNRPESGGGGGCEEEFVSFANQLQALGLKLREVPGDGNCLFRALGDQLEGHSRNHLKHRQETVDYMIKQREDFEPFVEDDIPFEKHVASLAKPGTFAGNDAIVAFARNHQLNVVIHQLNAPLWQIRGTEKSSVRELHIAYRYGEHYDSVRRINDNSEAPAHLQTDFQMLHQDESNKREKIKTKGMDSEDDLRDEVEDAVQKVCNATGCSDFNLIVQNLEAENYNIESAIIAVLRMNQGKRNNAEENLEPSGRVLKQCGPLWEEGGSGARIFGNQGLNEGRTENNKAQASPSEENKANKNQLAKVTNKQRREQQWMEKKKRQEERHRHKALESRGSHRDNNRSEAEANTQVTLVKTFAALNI
Method in brief: as §1

UniProt Q8TE49 = molecular target: T2, UniProt Q8TE49
T2 sequence (whole entry): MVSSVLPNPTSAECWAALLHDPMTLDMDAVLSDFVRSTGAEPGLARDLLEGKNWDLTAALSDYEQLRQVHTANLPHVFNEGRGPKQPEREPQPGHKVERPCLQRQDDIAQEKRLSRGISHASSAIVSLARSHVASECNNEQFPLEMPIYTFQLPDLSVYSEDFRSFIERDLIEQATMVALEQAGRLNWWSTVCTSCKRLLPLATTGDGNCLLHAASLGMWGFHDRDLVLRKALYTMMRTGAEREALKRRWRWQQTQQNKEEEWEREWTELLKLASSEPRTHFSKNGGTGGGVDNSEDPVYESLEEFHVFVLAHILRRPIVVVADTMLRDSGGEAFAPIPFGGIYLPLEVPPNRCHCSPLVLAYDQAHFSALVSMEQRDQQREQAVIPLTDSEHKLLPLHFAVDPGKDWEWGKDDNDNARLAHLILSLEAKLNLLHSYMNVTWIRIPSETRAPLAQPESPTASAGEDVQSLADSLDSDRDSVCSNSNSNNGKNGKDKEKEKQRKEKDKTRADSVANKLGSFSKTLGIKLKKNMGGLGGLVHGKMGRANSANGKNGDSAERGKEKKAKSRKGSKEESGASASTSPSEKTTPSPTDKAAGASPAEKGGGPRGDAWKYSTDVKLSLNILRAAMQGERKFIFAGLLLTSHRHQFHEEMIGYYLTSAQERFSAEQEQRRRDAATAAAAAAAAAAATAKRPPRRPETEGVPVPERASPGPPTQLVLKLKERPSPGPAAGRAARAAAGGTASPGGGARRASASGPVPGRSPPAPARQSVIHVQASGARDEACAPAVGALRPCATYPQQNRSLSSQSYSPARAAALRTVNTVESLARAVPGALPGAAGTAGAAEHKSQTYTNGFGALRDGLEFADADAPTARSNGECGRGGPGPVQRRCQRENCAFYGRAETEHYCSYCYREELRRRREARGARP
Method in brief: as §1

UniProt Q9P2H5 = molecular target: T3, UniProt Q9P2H5
T3 sequence (whole entry): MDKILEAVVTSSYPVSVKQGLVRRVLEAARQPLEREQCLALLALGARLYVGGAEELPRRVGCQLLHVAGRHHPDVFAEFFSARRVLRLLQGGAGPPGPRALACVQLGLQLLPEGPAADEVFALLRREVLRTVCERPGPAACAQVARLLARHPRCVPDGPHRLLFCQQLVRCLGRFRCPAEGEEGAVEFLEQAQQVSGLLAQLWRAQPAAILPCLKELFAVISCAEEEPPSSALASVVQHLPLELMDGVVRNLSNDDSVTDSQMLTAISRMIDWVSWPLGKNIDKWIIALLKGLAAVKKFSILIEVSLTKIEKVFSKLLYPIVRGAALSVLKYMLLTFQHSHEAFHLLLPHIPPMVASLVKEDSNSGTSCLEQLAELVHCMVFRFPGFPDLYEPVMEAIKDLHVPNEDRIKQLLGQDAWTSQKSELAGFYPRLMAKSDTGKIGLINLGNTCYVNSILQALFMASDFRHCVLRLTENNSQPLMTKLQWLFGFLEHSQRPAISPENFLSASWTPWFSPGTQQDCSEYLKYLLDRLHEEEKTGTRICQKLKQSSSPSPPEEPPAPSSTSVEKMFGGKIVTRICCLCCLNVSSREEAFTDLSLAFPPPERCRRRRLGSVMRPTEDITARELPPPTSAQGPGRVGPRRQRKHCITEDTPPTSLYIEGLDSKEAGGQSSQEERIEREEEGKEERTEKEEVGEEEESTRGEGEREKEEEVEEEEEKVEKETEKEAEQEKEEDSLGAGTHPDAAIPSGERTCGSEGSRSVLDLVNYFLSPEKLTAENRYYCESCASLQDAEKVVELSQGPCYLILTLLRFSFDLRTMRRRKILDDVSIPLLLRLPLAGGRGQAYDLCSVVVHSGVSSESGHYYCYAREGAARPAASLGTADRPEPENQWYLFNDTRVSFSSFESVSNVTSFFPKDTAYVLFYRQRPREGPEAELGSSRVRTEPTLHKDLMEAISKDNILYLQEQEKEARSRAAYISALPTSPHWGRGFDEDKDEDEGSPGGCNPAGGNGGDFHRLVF
Method in brief: as §1

UniProt Q9UGI0 = molecular target: T4, UniProt Q9UGI0
T4 sequence (whole entry): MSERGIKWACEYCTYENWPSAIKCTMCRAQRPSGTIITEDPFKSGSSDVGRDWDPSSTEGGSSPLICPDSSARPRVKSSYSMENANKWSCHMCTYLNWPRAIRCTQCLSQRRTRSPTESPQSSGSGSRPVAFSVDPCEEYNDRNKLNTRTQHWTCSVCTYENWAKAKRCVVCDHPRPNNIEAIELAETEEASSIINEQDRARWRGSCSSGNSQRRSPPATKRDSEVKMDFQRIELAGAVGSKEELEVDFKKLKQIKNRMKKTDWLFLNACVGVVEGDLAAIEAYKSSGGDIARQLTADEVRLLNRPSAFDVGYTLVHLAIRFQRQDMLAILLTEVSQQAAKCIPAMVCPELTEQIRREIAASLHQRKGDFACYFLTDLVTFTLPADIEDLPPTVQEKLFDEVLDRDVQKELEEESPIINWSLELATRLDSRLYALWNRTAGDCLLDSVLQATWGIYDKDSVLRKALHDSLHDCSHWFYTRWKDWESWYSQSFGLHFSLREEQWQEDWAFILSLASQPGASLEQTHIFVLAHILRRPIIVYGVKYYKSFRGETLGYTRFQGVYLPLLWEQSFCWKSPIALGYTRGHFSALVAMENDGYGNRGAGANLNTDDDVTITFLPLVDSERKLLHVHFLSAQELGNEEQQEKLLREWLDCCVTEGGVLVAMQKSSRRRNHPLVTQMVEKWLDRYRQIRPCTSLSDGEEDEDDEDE
Method in brief: as §1

YOD1 = molecular target: T5, YOD1 (UniProt Q5VVQ6)
T5 sequence (whole entry): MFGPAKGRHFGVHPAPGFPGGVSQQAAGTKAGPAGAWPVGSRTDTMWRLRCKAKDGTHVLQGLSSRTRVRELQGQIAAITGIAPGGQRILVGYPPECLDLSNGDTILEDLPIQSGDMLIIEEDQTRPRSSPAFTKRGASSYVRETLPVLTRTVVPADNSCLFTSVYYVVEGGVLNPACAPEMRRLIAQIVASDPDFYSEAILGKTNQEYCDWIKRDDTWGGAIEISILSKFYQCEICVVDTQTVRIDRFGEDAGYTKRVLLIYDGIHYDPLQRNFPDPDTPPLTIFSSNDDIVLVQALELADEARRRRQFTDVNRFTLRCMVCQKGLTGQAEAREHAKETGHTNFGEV
Method in brief: as §1

SMILES | log2 ratio of Biotin-Ahx-Ub-VS probe labelling (UniProt O00507) | log2 ratio of Biotin-Ahx-Ub-VS probe labelling (UniProt P51784) | log2 ratio of Biotin-Ahx-Ub-VS probe labelling (UniProt Q5T2D3) | log2 ratio of Biotin-Ahx-Ub-VS probe labelling (UniProt Q8TE49) | log2 ratio of Biotin-Ahx-Ub-VS probe labelling (UniProt Q9P2H5) | log2 ratio of Biotin-Ahx-Ub-VS probe labelling (UniProt Q9UGI0) | log2 ratio of Biotin-Ahx-Ub-VS probe labelling (YOD1)
O=C(CCl)NC1(c2ccc3c(c2)OCCO3)CCCC1 | -0.152 | -0.000106 | -0.339 | -0.447 | -0.3 | -0.26 | -0.199
N#Cc1cnn(-c2ccccc2)c1NC(=O)CCl | -0.331 | -0.12 | -0.209 | -1.4 (active) | -0.407 | -1.04 (active) | -0.327
CC(NC(=O)CCl)c1cccc(Cl)c1 (stereo not given) | -0.176 | -0.0638 | -0.271 | -0.632 | -0.25 | -1.18 (active) | -0.167
NC(=O)C1CCCN(C(=O)CCl)C1 (stereo not given) | -0.185 | -0.0378 | 0.103 | 0.0487 | -0.0803 | -0.698 | 0.00724
Cc1ncsc1CCNC(=O)CCl | 0.115 | 0.269 | -0.0368 | -0.0765 | -0.0174 | -0.0599 | 0.0977
CN(CCc1ncc(Br)cn1)C(=O)CCl.Cl | -0.225 | -0.0725 | -0.508 | -1.75 (active) | -0.437 | -0.752 | 0.0394
Cc1ccc(N(CCC#N)C(=O)CCl)cc1C | -0.369 | -0.0613 | -0.0739 | -2.2 (active) | -0.14 | -1.49 (active) | 0.0402
O=C(CCl)Nc1ccc(N2CCCC2=O)cc1 | -0.208 | 0.297 | 0.165 | 0.0701 | 0.00543 | -0.752 | 0.137
O=C(CCl)N1CCC(c2nc3ccccc3o2)CC1 | -0.57 | -0.0526 | -0.14 | -0.625 | -0.191 | -0.567 | -0.217
O=C(CCl)N1CCN(C(=O)Nc2ccccc2)CC1 | 0.452 | 0.16 | -0.132 | -0.337 | -0.158 | 0.0377 | 0.444
CC(NC(=O)CCl)c1cnn(C2CC2)c1 (stereo not given) | -0.607 | -0.127 | -0.192 | -0.779 | -0.0606 | -0.311 | -0.732
O=C(CCl)Nc1ccc(Cl)c(F)c1 | -0.588 | -0.219 | -0.339 | -0.571 | -0.0638 | -1.27 (active) | -0.313
O=C(CCl)N1CC2(CCOCC2)C1 | -0.0593 | 0.164 | -0.249 | -0.469 | -0.109 | -0.328 | -0.131
Cc1noc(C)c1CNC(=O)CCl | -0.346 | -0.582 | -0.715 | -1.28 (active) | -0.835 | -1.01 (active) | -0.752
Cc1cc(C2CCCN2C(=O)CCl)nn1C.Cl (stereo not given) | -0.0169 | -0.386 | -0.106 | -0.432 | -0.247 | 0.115 | -0.199
CN(C(=O)CCl)c1nc2ccccc2s1 | 0.257 | -0.083 | -0.0566 | -0.558 | -0.266 | -1.12 (active) | 0.155
O=C(CCl)N1CCN(c2nc3ccccc3o2)CC1 | -0.666 | -0.255 | -0.0854 | -0.515 | -0.57 | -0.691 | -0.434
N#Cc1ccccc1N1CCN(C(=O)CCl)CC1 | -0.534 | -0.515 | -0.687 | -1.29 (active) | -0.617 | -2.22 (active) | -0.448
Cc1ccc(CN(C)C(=O)CCl)o1 | 0.383 | 0.146 | -0.109 | -0.671 | -0.321 | -0.57 | 0.384
Cc1ccc(N2CCC(NC(=O)CCl)C2=O)cc1 (stereo not given) | 0.561 | 0.0347 | -0.0872 | -0.518 | -0.134 | 0.0412 | 0.132
